From PubChem BioAssay (NCATS) come the findings set out here.

The structures appear in SMILES notation. “And” between values parts separate entries of the source, which are not always exact repeats. Equal values may be shown once. Results filed as inconclusive are left out. Where a call stands in place of a potency, no number is given. The source made the active and inactive calls. Unless noted, calls come from the whole dose curve.

Chain of Voltage-gated inwardly rectifying potassium channel KCNH2 (Homo sapiens) (Q12809 whole entry, looked up): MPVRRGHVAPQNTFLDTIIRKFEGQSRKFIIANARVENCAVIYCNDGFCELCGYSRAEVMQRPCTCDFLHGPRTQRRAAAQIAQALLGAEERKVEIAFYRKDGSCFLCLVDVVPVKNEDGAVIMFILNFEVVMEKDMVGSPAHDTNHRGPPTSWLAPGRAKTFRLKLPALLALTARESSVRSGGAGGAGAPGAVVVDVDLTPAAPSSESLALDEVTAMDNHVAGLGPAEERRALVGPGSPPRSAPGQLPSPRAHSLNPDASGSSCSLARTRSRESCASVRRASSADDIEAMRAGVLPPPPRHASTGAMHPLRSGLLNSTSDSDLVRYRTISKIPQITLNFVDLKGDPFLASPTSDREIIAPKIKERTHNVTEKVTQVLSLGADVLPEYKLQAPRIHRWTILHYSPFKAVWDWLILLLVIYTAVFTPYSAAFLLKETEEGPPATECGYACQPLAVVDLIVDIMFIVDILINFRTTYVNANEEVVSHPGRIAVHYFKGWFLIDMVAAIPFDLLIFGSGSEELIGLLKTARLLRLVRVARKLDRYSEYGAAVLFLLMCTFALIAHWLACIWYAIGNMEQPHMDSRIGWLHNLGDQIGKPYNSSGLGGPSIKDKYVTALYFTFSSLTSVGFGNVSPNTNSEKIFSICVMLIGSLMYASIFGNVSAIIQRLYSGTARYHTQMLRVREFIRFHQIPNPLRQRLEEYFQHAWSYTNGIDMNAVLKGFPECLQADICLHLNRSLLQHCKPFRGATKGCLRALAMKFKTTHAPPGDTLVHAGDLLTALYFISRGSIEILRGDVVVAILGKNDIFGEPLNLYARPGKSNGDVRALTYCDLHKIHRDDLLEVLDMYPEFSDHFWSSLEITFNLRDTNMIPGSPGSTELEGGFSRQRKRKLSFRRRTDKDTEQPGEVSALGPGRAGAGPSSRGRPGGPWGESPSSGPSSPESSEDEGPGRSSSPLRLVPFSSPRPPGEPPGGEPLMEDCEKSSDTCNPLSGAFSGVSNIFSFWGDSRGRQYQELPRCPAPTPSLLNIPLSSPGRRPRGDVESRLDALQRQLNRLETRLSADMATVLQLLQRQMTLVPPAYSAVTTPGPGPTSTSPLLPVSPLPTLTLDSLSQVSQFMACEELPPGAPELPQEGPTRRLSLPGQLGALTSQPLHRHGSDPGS

The target in the first test is Retinoic acid receptor RXR-alpha (Homo sapiens) (UniProt P19793). The experiment in a line: qHTS assay for small molecule agonists of retinoid X receptor alpha signaling (AID 588544). Note: potency is the fitted concentration of half-maximal effect. The settings on record: HEK293T RXRa-UAS-bla, beta-lactamase reporter, 18 h; series mostly up to 76.7 µM. On the technique in general: qHTS replaces the single test concentration by a dilution series.
Chain of Retinoic acid receptor RXR-alpha (Homo sapiens) (P19793 whole entry, looked up): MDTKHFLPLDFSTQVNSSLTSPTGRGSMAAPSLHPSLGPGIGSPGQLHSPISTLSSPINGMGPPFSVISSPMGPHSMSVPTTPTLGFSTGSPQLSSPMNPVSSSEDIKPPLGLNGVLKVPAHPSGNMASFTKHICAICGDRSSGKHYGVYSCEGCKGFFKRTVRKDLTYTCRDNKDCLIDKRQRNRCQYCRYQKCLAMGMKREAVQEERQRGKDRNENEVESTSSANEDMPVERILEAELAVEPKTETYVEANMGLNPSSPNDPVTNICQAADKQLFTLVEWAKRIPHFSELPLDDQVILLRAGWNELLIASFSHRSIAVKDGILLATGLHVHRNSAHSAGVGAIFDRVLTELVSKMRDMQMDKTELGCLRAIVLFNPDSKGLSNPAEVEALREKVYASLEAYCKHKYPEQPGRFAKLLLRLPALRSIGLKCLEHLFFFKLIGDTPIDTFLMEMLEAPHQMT
For the molecule `CC(C)c1cccc(C(C)C)c1O`, the Potency result is “inactive”.

With `O=C1c2ccccc2C(=O)c2ccccc21`, the Potency is 35.5 µM (active).

For the molecule `O=C(Oc1ccccc1)c1ccccc1O`, the Potency entry was “inactive”.

With `[N-]=[N+]=CC(=O)OC[C@H](N)C(=O)O`, the Potency entry is “inactive”.

With `Oc1ccccc1`, the Potency result was “inactive”.

Consider `O=C1c2ccccc2C(=O)C1C(=O)C(c1ccccc1)c1ccccc1`, for which the Potency result is “inactive”.

For `Nc1ccccc1C(=O)O`, the Potency result is “inactive”.

In the case of `Oc1ccc(Cl)cc1`, the Potency entry is “inactive”.

Take `Nc1ccc([As](=O)(O)O)cc1`: the Potency result is “inactive”.

On to `O=C(O)CCCc1ccc(N(CCCl)CCCl)cc1`, for which the Potency entry is “inactive”.

The target in another test is Thyroid hormone receptor beta (Homo sapiens) (UniProt P10828). The experiment in a line: qHTS assay for small molecule agonists of thyroid hormone receptor beta signaling (AID 588545). The conditions noted are these: TR-UAS-bla GripTite HEK 293, beta-lactamase ratio, agonist mode, 18 h, percent of T3 response, DMSO as zero; series mostly up to 76.7 µM. The essentials:
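HEK 293 TR-UAS-bla; agonist mode; 18 hrs, 37 C; CCF4, ex 405/em 460 and 530 nm; norm. T3 10 nM = 100%, DMSO = 0%; Hill fit → EC50, efficacy.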
Regarding `CCOP(=S)(OCC)Oc1ccc2c(C)c(Cl)c(=O)oc2c1`, the result was inactive.

For `CC(C)c1cccc(C(C)C)c1O`, the result was inactive.

Turning to `O=C1c2ccccc2C(=O)c2ccccc21`, the result was inactive.

On to `CN1C[C@H](C(=O)N[C@]2(C)O[C@@]3(O)[C@@H]4CCCN4C(=O)[C@H](Cc4ccccc4)N3C2=O)C=C2c3cccc4[nH]cc(c34)C[C@H]21`, for which the outcome was inactive.

`[N-]=[N+]=CC(=O)OC[C@H](N)C(=O)O`: the outcome was inactive.

Consider `O=C1c2ccccc2C(=O)C1C(=O)C(c1ccccc1)c1ccccc1`, for which the outcome was inactive.

Turning to `C[C@]12CCC(=O)C=C1CC[C@@H]1[C@@H]2CC[C@]2(C)C(=O)CC[C@@H]12`, the outcome was inactive.

Take `Nc1ccccc1C(=O)O`: the outcome was inactive.

`Oc1ccc(Cl)cc1`: the outcome was inactive.

Turning to `Nc1ccc([As](=O)(O)O)cc1`, the result was inactive.

Regarding `O=C(O)CCCc1ccc(N(CCCl)CCCl)cc1`, the result was inactive.

System in a further test: not listed separately
The experiment in a line: qHTS assay for small molecule antagonists of retinoid X receptor alpha signaling (AID 588546; active = well fitted inhibition curve with a large enough effect in the signal ratio, with a control signal flat, not every such curve was filed as active; the % refers to the signal ratio;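 note: cells stimulated with 9-cis-retinoic acid as agonist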). The settings on record: HEK293T RXRa-UAS-bla, beta-lactamase ratio, antagonist mode; measured here: W530 green channel, cytotoxicity proxy. In outline:
(§1)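 Beta-lactamase reporter inhibition, read as CCF4 fluorescence ratio (ex 405, em 460/530 nm) after 2 h at RT. HEK293T UAS-bla cells, 2500/well, were stimulated with 9-cis-RA at 500 or 100 nM final alongside test compound for 18 h at 37 C.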
As for `CC(C)c1cccc(C(C)C)c1O`, the max response stood at 2.4%.

On to `O=C1c2ccccc2C(=O)c2ccccc21`, for which the max response is -16.5%.

Regarding `[N-]=[N+]=CC(=O)OC[C@H](N)C(=O)O`, the max response is -15.7%.

Turning to `O=C1c2ccccc2C(=O)C1C(=O)C(c1ccccc1)c1ccccc1`, the max response was -10.9%.

On to `C[C@]12CCC(=O)C=C1CC[C@@H]1[C@@H]2CC[C@]2(C)C(=O)CC[C@@H]12`, for which the max response worked out at 24.5%.

`Nc1ccccc1C(=O)O`: the max response is -6.42%.

Turning to `Oc1ccc(Cl)cc1`, the max response is -7.58%.

Consider `Nc1ccc([As](=O)(O)O)cc1`, for which the max response was -13.3%.

As for `O=C(O)CCCc1ccc(N(CCCl)CCCl)cc1`, the max response was 6.94% and -4.83%.

Another test concerns the target Retinoic acid receptor RXR-alpha (Homo sapiens) (UniProt P19793). The test is described as above. The settings on record: HEK293T RXRa-UAS-bla, beta-lactamase ratio, antagonist mode. The essentials:
as §1
For `CC(C)c1cccc(C(C)C)c1O`, the max response was 16.4% (inactive).

For `O=C1c2ccccc2C(=O)c2ccccc21`, the max response was -15.9% (inactive).

On to `[N-]=[N+]=CC(=O)OC[C@H](N)C(=O)O`, for which the max response is 7.74% (inactive).

With `O=C1c2ccccc2C(=O)C1C(=O)C(c1ccccc1)c1ccccc1`, the max response is 13.2% (inactive).

For the molecule `C[C@]12CCC(=O)C=C1CC[C@@H]1[C@@H]2CC[C@]2(C)C(=O)CC[C@@H]12`, the max response is 1.25% (inactive).

In the case of `Nc1ccccc1C(=O)O`, the max response was 6.99% (inactive).

Take `Oc1ccc(Cl)cc1`: the max response was -3.06% (inactive).

As for `Nc1ccc([As](=O)(O)O)cc1`, the max response is -8.6% (inactive).

As for `O=C(O)CCCc1ccc(N(CCCl)CCCl)cc1`, the max response is 8.7% (inactive) and 8.13% (inactive).

The target of another test is Thyroid hormone receptor beta (Homo sapiens) (UniProt P10828). The experiment in a line: qHTS assay for small molecule antagonists of thyroid hormone receptor beta signaling (AID 588547; active = well fitted inhibition curve with a large enough effect in the signal ratio, with a control signal flat, not every such curve was filed as active; the % refers to the signal ratio;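 note: cells stimulated with 0.4 nM T3 agonist during compound exposure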). The settings on record: TR-UAS-bla HEK293, beta-lactamase ratio, antagonist mode, 18 h. In outline: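 Inhibition of T3-driven (0.4nM final) beta-lactamase reporter activity was measured over 0.59 nM to 92 uM compound after 18 h at 37 C. The cells were GripTite HEK293 TR-UAS-bla in charcoal/dextran-stripped serum, with CCF4 ratio read-out and IC50 from Hill fits.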
Chain of Thyroid hormone receptor beta (Homo sapiens) (P10828 whole entry, looked up): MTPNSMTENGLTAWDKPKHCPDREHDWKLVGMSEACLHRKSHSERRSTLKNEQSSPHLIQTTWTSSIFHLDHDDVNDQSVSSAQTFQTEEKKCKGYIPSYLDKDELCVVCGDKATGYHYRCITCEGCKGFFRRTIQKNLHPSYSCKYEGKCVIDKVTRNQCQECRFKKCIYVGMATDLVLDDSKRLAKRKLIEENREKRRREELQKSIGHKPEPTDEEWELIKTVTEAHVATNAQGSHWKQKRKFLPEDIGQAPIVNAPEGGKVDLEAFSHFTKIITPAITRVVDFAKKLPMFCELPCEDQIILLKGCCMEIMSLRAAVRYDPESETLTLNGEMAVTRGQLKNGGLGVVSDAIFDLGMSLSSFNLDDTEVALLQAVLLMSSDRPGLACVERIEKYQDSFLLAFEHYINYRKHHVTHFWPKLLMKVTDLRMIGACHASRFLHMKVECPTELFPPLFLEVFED
For `CC(C)c1cccc(C(C)C)c1O`, the activity change % (negative = inhibition) is -3.45% (inactive).

`O=C1c2ccccc2C(=O)c2ccccc21`: the activity change % (negative = inhibition) was -1.19% (inactive).

Regarding `[N-]=[N+]=CC(=O)OC[C@H](N)C(=O)O`, the activity change % (negative = inhibition) was 10.8% (inactive).

For the molecule `O=C1c2ccccc2C(=O)C1C(=O)C(c1ccccc1)c1ccccc1`, the activity change % (negative = inhibition) was 3.48% (inactive).

On to `C[C@]12CCC(=O)C=C1CC[C@@H]1[C@@H]2CC[C@]2(C)C(=O)CC[C@@H]12`, for which the activity change % (negative = inhibition) was 12.5% (inactive).

In the case of `Nc1ccccc1C(=O)O`, the activity change % (negative = inhibition) is 18% (inactive).

On to `Oc1ccc(Cl)cc1`, for which the activity change % (negative = inhibition) was -0.268% (inactive).

Take `Nc1ccc([As](=O)(O)O)cc1`: the activity change % (negative = inhibition) is 0.893% (inactive).

Regarding `O=C(O)CCCc1ccc(N(CCCl)CCCl)cc1`, the activity change % (negative = inhibition) is 16.9% (inactive) and 14.1% (inactive).

Another test deals with Voltage-gated inwardly rectifying potassium channel KCNH2 (Homo sapiens) (UniProt Q12809). The experiment in a line: qHTS Assay for Small Molecule Inhibitors of the Human hERG Channel Activity (AID 588834; active = well fitted inhibition curve with a large enough effect;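 note: lower thallium flux fluorescence means stronger hERG block; nearly all actives have a fitted effect of over 50% in size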; note: potency is the fitted concentration of half-maximal effect). The settings on record: U2OS BacMam hERG, FluxOR thallium flux fluorescence; series mostly up to 46.1 µM. The essentials:
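Cells were infected with hERG-BacMam virus for 4 hrs at room temperature, grown overnight, then seeded at 2000/well. After dye loading and roughly 10 min compound treatment, thallium influx was triggered and fluorescence recorded.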
For `CC(=O)OCC1=C(C(=O)O)N2C(=O)[C@@H](N)[C@H]2SC1`, the Potency result is “inactive”.

Consider `C[C@@H](N)[C@@H](O)c1ccccc1`, for which the Potency entry was “inactive”.

On to `COC(=O)[C@@H](N)CCCN/C(N)=N/[N+](=O)[O-]`, for which the Potency result is “inactive”.

Take `CCOP(=S)(OCC)Oc1ccc2c(C)c(Cl)c(=O)oc2c1`: the Potency result is “inactive”.

With `CC(C)c1cccc(C(C)C)c1O`, the Potency entry is “inactive”.

Regarding `O=C1c2ccccc2C(=O)c2ccccc21`, the Potency entry is “inactive”.

In the case of `CN1C[C@H](C(=O)N[C@]2(C)O[C@@]3(O)[C@@H]4CCCN4C(=O)[C@H](Cc4ccccc4)N3C2=O)C=C2c3cccc4[nH]cc(c34)C[C@H]21`, the Potency is 12.6 µM (active).

As to `NC1=NC(=O)C(c2ccccc2)O1` (stereo unspecified), the Potency entry is “inactive”.

Regarding `CC(=O)NC1CCSC1=O` (stereo unspecified), the Potency entry was “inactive”.

On to `O=C1c2ccccc2C(=O)C1C(=O)C(c1ccccc1)c1ccccc1`, for which the Potency entry is “inactive”.

For `C[C@]12CCC(=O)C=C1CC[C@@H]1[C@@H]2CC[C@]2(C)C(=O)CC[C@@H]12`, the Potency entry was “inactive”.

For the molecule `C[C@@H]1O[C@@H]1P(=O)(O)O`, the Potency entry was “inactive”.

As to `O=C(O)/C=C\C(=O)O`, the Potency result is “inactive”.

For `Nc1ccccc1C(=O)O`, the Potency result is “inactive”.

As for `CCCCCN(C)CCC(O)(P(=O)(O)O)P(=O)(O)O`, the Potency result was “inactive”.

With `Oc1ccc(Cl)cc1`, the Potency entry is “inactive”.

As for `Nc1ccc([As](=O)(O)O)cc1`, the Potency entry is “inactive”.

In the case of `O=C(O)CCCc1ccc(N(CCCl)CCCl)cc1`, the Potency entry is “inactive”.
